# Data as given in the supplement of paper PMC10849652.
# About 8,800 targets were measured; listed, in parts, are those with a hit and a random draw of the rest. About 0.5% of all pairs of compound and target were hits. A number with no mark means an inactive call.
# Experiments:
# Test in all cases: log2 fold change, soluble protein after heating vs DMSO (PISA); higher = thermal stabilisation; K562 lysate, 10 uM; active = over 0.2 and 3.5 SD of the protein, either way, in both replicates (recomputed)
# lapatinib = compound: CS(=O)(=O)CCNCc1ccc(-c2ccc3ncnc(Nc4ccc(OCc5cccc(F)c5)c(Cl)c4)c3c2)o1 [lapatinib]
# In short: (§1)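 K562 pellets were dounce-homogenised in PBS pH 7.4 containing 1 mM MgCl2, and the crude extract, at 1 mg/mL protein, was exposed to 10 μM compound for 30 min. Aliquots were heated for 3 min across 48°C-58°C, pooled, brought to 0.5% NP-40 at 4°C and spun at 21,000xg for 90 min, with the supernatant taken as soluble protein. TMTpro 16plex LC-MS/MS with equalised channel sums quantified that protein. Values are log-two fold changes in thermal stability relative to solvent controls, taken from duplicates.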
# pictilisib = compound: CS(=O)(=O)N1CCN(Cc2cc3nc(-c4cccc5[nH]ncc45)nc(N4CCOCC4)c3s2)CC1 [pictilisib]
# In short: as §1
# crizotinib = compound: C[C@@H](Oc1cc(-c2cnn(C3CCNCC3)c2)cnc1N)c1c(Cl)ccc(F)c1Cl [crizotinib]
# In short: as §1
# [1] = compound: C[C@H](C1=CC=C(C=C1)C(=O)NC2=C3C=CNC3=NC=C2)N
# In short: as §1
# duvelisib = compound: C[C@H](Nc1ncnc2nc[nH]c12)c1cc2cccc(Cl)c2c(=O)n1-c1ccccc1 [duvelisib]
# In short: as §1
# gandotinib = compound: Cc1cc(Nc2cc(CN3CCOCC3)c3nc(C)c(Cc4ccc(Cl)cc4F)n3n2)n[nH]1 [gandotinib]
# In short: as §1
# tozasertib = compound: Cc1cc(Nc2cc(N3CCN(C)CC3)nc(Sc3ccc(NC(=O)C4CC4)cc3)n2)n[nH]1 [tozasertib]
# In short: as §1
# doramapimod = compound: Cc1ccc(-n2nc(C(C)(C)C)cc2NC(=O)Nc2ccc(OCCN3CCOCC3)c3ccccc23)cc1 [doramapimod]
# In short: as §1
# bafetinib = compound: Cc1ccc(NC(=O)c2ccc(CN3CC[C@H](N(C)C)C3)c(C(F)(F)F)c2)cc1Nc1nccc(-c2cncnc2)n1 [bafetinib]
# In short: as §1
# [2] = compound: Cc1cccc(CC(=O)N2CCc3c2ccc(-c2cn(C)c4ncnc(N)c24)c3F)n1
# In short: as §1
# nilotinib = compound: Cc1cn(-c2cc(NC(=O)c3ccc(C)c(Nc4nccc(-c5cccnc5)n4)c3)cc(C(F)(F)F)c2)cn1 [nilotinib]
# In short: as §1
# [3] = compound: Cc1nc(Nc2n[nH]c3c2CN(C(=O)N[C@H](CN(C)C)c2ccccc2)C3(C)C)c2sccc2n1
# In short: as §1
# dasatinib = compound: Cc1nc(Nc2ncc(C(=O)Nc3c(C)cccc3Cl)s2)cc(N2CCN(CCO)CC2)n1 [dasatinib]
# In short: as §1
# [4] = compound: Cc1ncc(-c2ccnc(Nc3ccc(S(C)(=O)=O)cc3)n2)n1C(C)C
# In short: as §1
# [5] = compound: Cn1cc(-c2ccc3c(c2)CCN3C(=O)Cc2cccc(C(F)(F)F)c2)c2c(N)ncnc21
# In short: as §1
# quisinostat = compound: Cn1cc(CNCC2CCN(c3ncc(C(=O)NO)cn3)CC2)c2ccccc21 [quisinostat]
# In short: as §1
# tipifarnib = compound: Cn1cncc1[C@@](N)(c1ccc(Cl)cc1)c1ccc2c(c1)c(-c1cccc(Cl)c1)cc(=O)n2C [tipifarnib]
# In short: as §1
# [6] = compound: NC(=O)Nc1cc(-c2cccc(F)c2)sc1C(=O)N[C@H]1CCCNC1
# In short: as §1
# [7] = compound: NC(=O)c1cnc(N[C@@H]2CCCC[C@@H]2N)nc1Nc1cccc(-n2nccn2)c1
# In short: as §1
# [8] = compound: NC1(c2ccc(-c3nc4ccn5c(=O)[nH]nc5c4cc3-c3ccccc3)cc2)CCC1
# In short: as §1
# UniProt P49792, sequence (P49792 whole entry, looked up): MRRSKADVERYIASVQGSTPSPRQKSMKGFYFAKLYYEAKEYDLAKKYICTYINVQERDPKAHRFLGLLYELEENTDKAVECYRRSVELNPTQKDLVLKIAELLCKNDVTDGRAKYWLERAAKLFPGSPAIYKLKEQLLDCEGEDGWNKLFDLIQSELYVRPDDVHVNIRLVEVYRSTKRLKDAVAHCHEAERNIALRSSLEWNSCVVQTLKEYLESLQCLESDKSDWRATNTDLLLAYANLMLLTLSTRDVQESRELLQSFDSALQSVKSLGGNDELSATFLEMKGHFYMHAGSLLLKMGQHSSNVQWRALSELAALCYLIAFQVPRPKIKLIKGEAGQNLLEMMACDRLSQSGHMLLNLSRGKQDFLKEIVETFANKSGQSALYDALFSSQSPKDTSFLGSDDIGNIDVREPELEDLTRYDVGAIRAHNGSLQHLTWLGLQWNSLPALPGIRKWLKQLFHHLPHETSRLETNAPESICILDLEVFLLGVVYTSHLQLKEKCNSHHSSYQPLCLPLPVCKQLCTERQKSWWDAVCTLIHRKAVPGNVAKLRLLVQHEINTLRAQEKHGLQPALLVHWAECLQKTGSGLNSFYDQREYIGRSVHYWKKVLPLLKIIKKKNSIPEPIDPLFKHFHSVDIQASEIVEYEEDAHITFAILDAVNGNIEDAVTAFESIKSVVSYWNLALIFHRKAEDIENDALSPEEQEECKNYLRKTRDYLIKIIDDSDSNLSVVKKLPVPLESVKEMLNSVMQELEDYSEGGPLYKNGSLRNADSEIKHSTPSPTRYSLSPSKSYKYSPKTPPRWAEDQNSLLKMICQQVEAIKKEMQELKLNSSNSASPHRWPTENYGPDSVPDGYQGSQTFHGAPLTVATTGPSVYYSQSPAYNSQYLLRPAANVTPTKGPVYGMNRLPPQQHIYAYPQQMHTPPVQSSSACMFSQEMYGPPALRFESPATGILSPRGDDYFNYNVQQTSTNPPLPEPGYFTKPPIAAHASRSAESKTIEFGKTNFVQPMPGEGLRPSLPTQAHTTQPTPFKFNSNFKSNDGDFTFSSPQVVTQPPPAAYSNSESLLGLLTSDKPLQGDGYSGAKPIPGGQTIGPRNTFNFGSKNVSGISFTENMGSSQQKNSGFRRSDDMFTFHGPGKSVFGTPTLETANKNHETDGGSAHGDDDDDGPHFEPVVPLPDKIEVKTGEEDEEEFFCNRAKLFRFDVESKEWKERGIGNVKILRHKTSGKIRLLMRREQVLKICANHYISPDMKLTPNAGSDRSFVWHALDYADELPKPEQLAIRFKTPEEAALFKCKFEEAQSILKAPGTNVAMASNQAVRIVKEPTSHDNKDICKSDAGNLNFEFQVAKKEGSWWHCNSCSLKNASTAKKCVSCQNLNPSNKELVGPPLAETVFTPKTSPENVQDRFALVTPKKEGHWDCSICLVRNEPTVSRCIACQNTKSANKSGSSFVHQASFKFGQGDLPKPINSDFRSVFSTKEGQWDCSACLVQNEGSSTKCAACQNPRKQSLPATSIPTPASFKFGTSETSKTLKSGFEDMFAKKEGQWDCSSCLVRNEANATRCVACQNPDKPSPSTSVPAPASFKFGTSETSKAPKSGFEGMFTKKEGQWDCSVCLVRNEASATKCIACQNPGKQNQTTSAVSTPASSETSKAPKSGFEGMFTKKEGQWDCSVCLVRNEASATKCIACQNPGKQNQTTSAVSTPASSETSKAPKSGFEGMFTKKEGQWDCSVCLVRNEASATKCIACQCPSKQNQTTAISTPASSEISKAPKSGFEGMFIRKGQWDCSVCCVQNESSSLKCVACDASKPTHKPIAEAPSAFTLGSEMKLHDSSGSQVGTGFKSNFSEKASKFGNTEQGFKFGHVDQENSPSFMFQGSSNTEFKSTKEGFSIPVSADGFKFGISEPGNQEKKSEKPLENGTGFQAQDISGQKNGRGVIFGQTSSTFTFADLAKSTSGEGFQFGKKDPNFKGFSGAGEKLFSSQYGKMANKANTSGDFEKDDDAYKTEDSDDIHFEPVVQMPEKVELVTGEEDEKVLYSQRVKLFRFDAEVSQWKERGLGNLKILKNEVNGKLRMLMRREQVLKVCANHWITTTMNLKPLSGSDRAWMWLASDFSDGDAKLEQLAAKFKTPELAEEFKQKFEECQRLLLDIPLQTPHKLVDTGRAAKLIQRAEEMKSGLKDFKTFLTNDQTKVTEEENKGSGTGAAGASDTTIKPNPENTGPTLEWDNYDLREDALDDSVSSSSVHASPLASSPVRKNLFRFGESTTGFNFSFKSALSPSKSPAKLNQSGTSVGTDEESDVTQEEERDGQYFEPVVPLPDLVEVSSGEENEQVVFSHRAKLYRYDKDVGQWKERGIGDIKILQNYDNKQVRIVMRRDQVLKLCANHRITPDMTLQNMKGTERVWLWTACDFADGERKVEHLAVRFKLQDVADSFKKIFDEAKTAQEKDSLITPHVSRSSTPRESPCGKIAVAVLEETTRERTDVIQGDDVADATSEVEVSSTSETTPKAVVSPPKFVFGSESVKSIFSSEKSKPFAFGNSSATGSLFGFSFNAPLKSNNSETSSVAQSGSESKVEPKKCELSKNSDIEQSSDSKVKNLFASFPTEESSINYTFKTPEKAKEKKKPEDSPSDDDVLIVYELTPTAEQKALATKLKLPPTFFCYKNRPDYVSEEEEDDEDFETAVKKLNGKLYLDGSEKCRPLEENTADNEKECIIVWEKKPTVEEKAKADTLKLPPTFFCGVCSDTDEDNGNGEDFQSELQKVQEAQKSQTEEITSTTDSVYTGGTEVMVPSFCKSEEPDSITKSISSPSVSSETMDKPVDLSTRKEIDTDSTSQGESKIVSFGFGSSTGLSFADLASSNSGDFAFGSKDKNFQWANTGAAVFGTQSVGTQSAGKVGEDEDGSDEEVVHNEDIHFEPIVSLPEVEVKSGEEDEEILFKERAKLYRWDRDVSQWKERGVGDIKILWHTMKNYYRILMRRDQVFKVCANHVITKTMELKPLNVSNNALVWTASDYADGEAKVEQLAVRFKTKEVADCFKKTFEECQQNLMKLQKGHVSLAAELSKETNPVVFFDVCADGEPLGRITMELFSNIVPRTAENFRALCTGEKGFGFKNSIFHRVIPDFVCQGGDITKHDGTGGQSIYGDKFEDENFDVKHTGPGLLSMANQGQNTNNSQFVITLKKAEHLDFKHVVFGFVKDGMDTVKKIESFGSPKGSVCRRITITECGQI
# UniProt Q15404, sequence (Q15404 whole entry, looked up): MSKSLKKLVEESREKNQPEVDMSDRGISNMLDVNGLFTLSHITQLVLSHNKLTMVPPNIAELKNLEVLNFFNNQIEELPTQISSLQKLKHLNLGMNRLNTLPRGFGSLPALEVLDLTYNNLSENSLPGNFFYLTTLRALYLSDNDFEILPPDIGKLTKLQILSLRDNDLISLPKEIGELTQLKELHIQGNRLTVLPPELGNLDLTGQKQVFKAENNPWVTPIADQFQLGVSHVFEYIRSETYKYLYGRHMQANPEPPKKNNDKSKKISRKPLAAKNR
# UniProt Q16576, sequence (Q16576 whole entry, looked up): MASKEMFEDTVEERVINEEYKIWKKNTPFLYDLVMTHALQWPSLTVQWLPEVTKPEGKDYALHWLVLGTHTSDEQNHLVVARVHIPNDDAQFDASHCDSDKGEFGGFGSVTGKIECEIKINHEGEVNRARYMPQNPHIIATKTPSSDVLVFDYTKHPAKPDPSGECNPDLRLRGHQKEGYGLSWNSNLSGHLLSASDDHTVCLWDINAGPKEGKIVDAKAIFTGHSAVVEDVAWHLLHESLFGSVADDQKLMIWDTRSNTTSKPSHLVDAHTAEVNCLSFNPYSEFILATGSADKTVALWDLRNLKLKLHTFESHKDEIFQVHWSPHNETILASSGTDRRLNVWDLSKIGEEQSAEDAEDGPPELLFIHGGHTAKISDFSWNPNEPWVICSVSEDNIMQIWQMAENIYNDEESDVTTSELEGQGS
# UniProt Q15418, sequence (Q15418 whole entry, looked up): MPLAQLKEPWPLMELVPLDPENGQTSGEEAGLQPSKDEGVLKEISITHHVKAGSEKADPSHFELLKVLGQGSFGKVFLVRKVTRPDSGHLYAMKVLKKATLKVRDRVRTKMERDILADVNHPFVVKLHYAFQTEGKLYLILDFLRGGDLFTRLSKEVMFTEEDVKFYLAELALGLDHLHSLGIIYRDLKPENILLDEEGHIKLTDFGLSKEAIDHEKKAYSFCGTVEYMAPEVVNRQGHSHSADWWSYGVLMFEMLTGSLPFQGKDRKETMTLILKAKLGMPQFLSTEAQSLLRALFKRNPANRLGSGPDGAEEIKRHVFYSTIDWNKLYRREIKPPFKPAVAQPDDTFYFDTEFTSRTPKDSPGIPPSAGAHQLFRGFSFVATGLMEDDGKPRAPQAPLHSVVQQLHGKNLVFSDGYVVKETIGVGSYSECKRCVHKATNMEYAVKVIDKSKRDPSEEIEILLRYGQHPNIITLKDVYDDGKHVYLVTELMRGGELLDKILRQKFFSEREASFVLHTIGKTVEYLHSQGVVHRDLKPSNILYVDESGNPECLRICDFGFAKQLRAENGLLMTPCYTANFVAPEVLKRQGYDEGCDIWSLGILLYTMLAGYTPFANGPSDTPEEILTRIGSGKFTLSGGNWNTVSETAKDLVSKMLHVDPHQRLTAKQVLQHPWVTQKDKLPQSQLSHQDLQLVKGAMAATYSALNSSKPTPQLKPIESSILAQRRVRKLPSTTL
# UniProt Q99643, sequence (Q99643 whole entry, looked up): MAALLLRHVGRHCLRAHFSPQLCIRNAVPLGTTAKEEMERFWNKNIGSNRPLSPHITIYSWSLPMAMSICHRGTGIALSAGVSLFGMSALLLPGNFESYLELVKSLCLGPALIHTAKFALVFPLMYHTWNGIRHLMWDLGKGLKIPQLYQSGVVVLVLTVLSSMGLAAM
# UniProt Q53S08, sequence (Q53S08 whole entry, looked up): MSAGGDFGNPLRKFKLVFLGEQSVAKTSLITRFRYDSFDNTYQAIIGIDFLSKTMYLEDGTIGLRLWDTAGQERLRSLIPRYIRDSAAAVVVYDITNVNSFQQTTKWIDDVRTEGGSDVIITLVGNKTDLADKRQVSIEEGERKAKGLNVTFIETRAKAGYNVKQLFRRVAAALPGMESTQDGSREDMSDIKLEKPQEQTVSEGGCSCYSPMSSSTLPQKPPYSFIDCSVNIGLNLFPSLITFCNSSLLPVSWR
Target,log2 fold change (lapatinib),log2 fold change (pictilisib),log2 fold change (crizotinib),log2 fold change [1],log2 fold change (duvelisib),log2 fold change (gandotinib),log2 fold change (tozasertib),log2 fold change (doramapimod),log2 fold change (bafetinib),log2 fold change [2],log2 fold change (nilotinib),log2 fold change [3],log2 fold change (dasatinib),log2 fold change [4],log2 fold change [5],log2 fold change (quisinostat),log2 fold change (tipifarnib),log2 fold change [6],log2 fold change [7],log2 fold change [8]
RBM42 (UniProt Q9BTD8),0.05,0.049,0.01,0.026,-0.032,0.04,-0.001,0.216 (active),0.083,-0.01,0.102,-0.039,-0.021,0.009,-0.039,-0.033,0.073,-0.022,-0.049,0.004
SEC24D isoform 2 (UniProt O94855),0.016,-0.03,0,0.031,0.017,-0.02,0.005,0,-0.026,-0.019,-0.006,-0.016,-0.004,-0.029,0.002,0.01,0.001,-0.012,-0.004,0.006
RBM8A (UniProt Q9Y5S9),0.01,0.017,0.135,0.277 (active),-0.014,-0.209,0.06,-0.038,-0.017,-0.2,-0.005,0.025,0.023,0.004,0.067,0.187,0.051,-0.016,0,0.108
RPS6KA1 (UniProt Q15418),-0.067,0.08,-0.043,0.007,0.008,0.05,0.165,-0.039,-0.135,-0.172,-0.037,0.204,-0.113,0.078,0.031,-0.045,0.002,0.256,0.093,-0.028
RAB3IL1 (UniProt E9PK89),-0.025,0.063,0.039,0.045,-0.036,0.006,0.059,-0.117,-0.094,0.057,-0.039,-0.124,0.08,0.003,-0.084,0.027,0.061,-0.086,-0.012,0.157
RSU1 (UniProt Q15404),0.001,0.045,0.07,0.329 (active),0.007,-0.116,0.015,-0.045,0.039,-0.135,0.011,-0.011,0.007,-0.028,0.001,0.112,0.016,-0.002,0.007,0.002
RBBP8 isoform 2 (UniProt Q99708),-0.042,0.069,-0.085,0.065,0.032,-0.013,0.177,0.024,-0.079,0.007,-0.07,-0.003,0.063,0.081,0.031,0.074,0.022,0.033,0.035,-0.026
RAB6D (UniProt Q53S08),0.005,-0.008,-0.036,-0.058,0,0.189,0.015,-0.001,-0.136,0.154,-0.028,-0.019,-0.004,0.111,-0.008,-0.056,-0.162,-0.006,-0.013,-0.064
RPL37A (UniProt P61513),-0.012,-0.01,-0.011,0.312 (active),-0.088,-0.131,-0.087,-0.044,0.02,-0.2,0.041,0.011,0.095,0.067,0.032,0.139,0.008,-0.028,-0.013,-0.021
RBM22 (UniProt Q9NW64),-0.01,-0.011,0.038,0.034,0.008,-0.019,0.026,0.072,0.001,-0.016,-0.045,0.024,-0.072,-0.006,0.057,-0.022,-0.036,-0.027,0.01,0.033
RNF168 (UniProt Q8IYW5),-0.034,0.063,0.027,-0.015,0.037,0.002,-0.088,-0.008,-0.212,-0.036,0.144,0.085,0.064,-0.186,0.006,-0.019,0.016,-0.009,-0.02,0.018
SDHC (UniProt Q99643),0.002,0.071,0.032,-0.244,0.004,0.179,-0.067,0.016,-0.004,0.133,-0.009,0.056,-0.001,-0.006,-0.015,0,-0.068,-0.057,-0.016,0.028
RANBP2 (UniProt P49792),0.002,-0.001,-0.01,-0.009,-0.014,-0.069,0.001,-0.002,-0.02,0.06,-0.018,0.001,-0.059,0.006,0.021,-0.05,-0.055,0.046,0.007,-0.003
RIPK1 (UniProt Q13546),0.006,-0.002,0.061,-0.026,-0.05,0.256 (active),0.326 (active),0.038,0.007,0.755 (active),-0.053,-0.014,0.087,0.248 (active),0.723 (active),-0.074,-0.064,0.015,0.01,-0.047
RBBP7 isoform 2 (UniProt Q16576),0.002,0.027,0.008,-0.213,0.025,0.019,0.017,0.035,0.018,-0.011,0.013,-0.019,-0.005,-0.035,0.016,-0.051,0.047,0.01,-0.025,0.035
QTRT2 isoform 4 (UniProt Q9H974),-0.016,-0.037,-0.018,-0.297 (active),-0.008,0.185,0.003,-0.029,-0.089,0.256 (active),-0.001,-0.024,0.005,-0.024,-0.051,-0.059,0.022,0.022,0.004,0.021
